{"source": "PubChem BioAssay AID504428", "about": "(National Center for Advancing Translational Sciences (NCATS), 2011)", "note": "The other results are listed elsewhere or left out. Where a call stands in place of a potency, no number is given. Active and inactive are the calls of the source.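 The calls were made as follows: active = compounds that inhibited Clk3 enough in the ten-dose series to give a half-maximal potency; inactive = the rest.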"}
{"biological_target": "Dual specificity protein kinase CLK3 (Homo sapiens) (UniProt P49761)", "sequence (P49761 whole entry, looked up)": "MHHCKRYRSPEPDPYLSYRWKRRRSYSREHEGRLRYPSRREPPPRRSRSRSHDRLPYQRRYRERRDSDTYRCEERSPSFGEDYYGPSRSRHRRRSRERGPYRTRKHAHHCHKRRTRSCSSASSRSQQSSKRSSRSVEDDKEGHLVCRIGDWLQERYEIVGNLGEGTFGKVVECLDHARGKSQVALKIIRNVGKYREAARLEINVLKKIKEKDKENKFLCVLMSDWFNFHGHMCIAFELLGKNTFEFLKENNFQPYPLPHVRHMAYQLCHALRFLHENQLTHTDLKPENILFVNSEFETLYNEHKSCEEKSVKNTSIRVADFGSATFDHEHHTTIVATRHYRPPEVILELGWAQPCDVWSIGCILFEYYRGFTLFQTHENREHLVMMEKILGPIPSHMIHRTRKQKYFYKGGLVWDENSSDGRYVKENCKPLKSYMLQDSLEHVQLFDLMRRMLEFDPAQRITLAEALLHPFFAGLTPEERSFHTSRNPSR", "experiment": "Kinase Inhibition Study on Inhibitors of CDC-like Kinase 3 (Reaction Biology data)", "conditions": "recombinant CLK3 kinase assay, 10 uM ATP", "from_the_text": "NIH Molecular Libraries Probe Production Centers Network [MLPCN] NIH Chemical Genomics Center [NCGC] MLPCN Grant: 1R03MH084827-01 Assay Submitter (PI): Tom Misteli NCGC Assay Overview: Alternative splicing of pre-mRNAs plays a major role in the regulation of eukaryotic gene expression. Alternative splicing is now thought to be one of the primary reasons for the complexity of higher organisms leading to an average of three protein isoforms per gene. Aberrant splicing can lead to a number of diseases and is known to play a role in rare genetic diseases such as progeria syndrome. Hutchinson-Gilford Progeria Syndrome (HGPS) is a pediatric premature aging disease caused by a spontaneous mutation in the lamin A/C (LMNA) gene due to a single point mutation in the lamin A gene effecting 1 in 4 million people. To identify both specific splicing modulators of the lamin A gene as well as general splicing modulators, a cell-based HTS assay was developed using a minigene reporter system (AIDs, 1459 & 1487). […] This AID summarizes the characterization of lead compounds in Clk3.\nAll kinase reactions were performed using 10 uM ATP in the assay. 100% activity was taken from kinase reactions with DMSO alone (the vehicle used for compound stock solutions)."}
{"smiles": "c1coc(CCNc2ncnc3ccc(-c4ccc5c(c4)OCO5)cc23)c1", "Potency": "2.02 µM (active)"}
{"smiles": "c1nc(N2CCOCC2)c2cc(-c3ccc4c(c3)OCO4)ccc2n1", "outcome": "inactive"}
{"smiles": "CN(Cc1cncn1C)c1ncnc2ccc(-c3ccc4c(c3)OCO4)cc12", "outcome": "inactive"}
{"smiles": "CC(Nc1ncnc2ccc(-c3ccc4c(c3)OCO4)cc12)c1ccco1", "note": "(centres undefined)", "Potency": "15 µM (active)"}
